Screening data from PubChem BioAssay.
An excerpt weighted towards active compounds, which were near 1.9% of everything screened.
Insulin prom inh: inhibitors of insulin promoter-driven GFP, primary screen, imaging, TRM-6 cells (human fetal islet line), eGFP reporter, cell count | AID 1273, 2008 | reporter expression induced with tamoxifen | 130,000 compounds, 0.9% hits | inhibition, % at 2 µM;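 active = inhibition above the mean plus 3 SD, with well images judged a real hit on visual review, cut at about 60% in these data, passing the limit was not always enough; inconclusive = inhibition over the cutoff but images rejected on review; inactive = inhibition not above the cutoff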
Autophagy mod: autophagy modulators in MEF cells, primary screen, imaging, high-content, MEF GFP-LC3. calls only at 10 µM (by protocol). 190,000 compounds, 0.98% hits. AID 463193, 2010. MEF GFP-LC3 puncta imaging; test concentration mostly 10 µM;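 active = percentage of spot-positive cells more than 3 SD above its plate mean, without a fluorescence outlier flag or 80% toxicity; inconclusive = no clear call, values can overlap the other calls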;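 also: spot-positive cell cutoff set from DMSO-treated cells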
Efa HMGR inh: inhibitors of E. faecalis class II HMGR, primary screen, biochemical, Enterococcus faecalis; HMG-CoA reductase (Enterococcus faecalis, mvaE); 190,000 compounds, 0.41% hits; purified E. faecalis HMGR, NADPH absorbance 340 nm kinetic; inhibition, % at 10 µM;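 active = inhibition above a set limit, the median over all tested compounds plus 3 SD, cut at about 9.5% in these data; inconclusive = no clear call, values can overlap the other calls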;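 also: enzyme runs in reverse so mevalonate oxidation gives rising NADPH absorbance; 0% = complete reaction with DMSO and 100% = background rate lacking mevalonate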
Insulin prom up: insulin promoter activators in MIN6 cells, imaging, high-content screening, mouse beta cells; 190,000 compounds, 0.3% hits; z-score at 5 µM; MIN6 insulin promoter-GFP reporter; hits give high values;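 active = z-score above 3 at 5 µM with at least 500 cells counted in the well; inconclusive = wells under 500 cells, flagged as cytotoxic or low count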
Active calls of the source: *; i = inactive; ? = inconclusive; . = no result given; + = active, no number.

SMILES | Insulin prom inh | Autophagy mod | Efa HMGR inh | Insulin prom up
C=CCOc1ccc(C2N3CC4(CC)CN2CC(CC)(C3)C4=O)cc1 (configuration not stated) | . | i | -0.2 | 0.64
COc1ccc(OCC(=O)C2CC2)c(C#N)c1 | . | . | . | -0.72
C/C(CC1CC2=C(CC1(C)C)C(C)(C)CCC2)=N\NC(N)=S (configuration not stated) | -35.5 | + | -7.0 | -0.88
O=C(Nc1nc2ccc(S(=O)(=O)N3CCCC3)cc2s1)C1CCCCC1 | -12.5 | + | -1.5 | -0.22
O=C(Cc1c2ccccc2nc2ccccc12)c1ccccc1 | 61.1* | i | . | 0.04
COc1ccc(/C=C\C(=O)NCc2ccc3[nH]c(C)cc3c2)cc1OC | 35.0 | i | 2.5 | -0.43
Cc1ccc(C)c(N(C)C(=O)COc2cc(=O)n(C)c3ccccc23)c1 | . | + | -12.8 | -0.46
Cc1ccc(CN(C)CC(=O)Nc2ccc3c(c2)CCC3)cc1 | 0.0 | i | 13.8* | 0.23
CCC(OC(=O)c1nsc(Cl)c1Cl)C(=O)NC(C)(C)C (configuration not stated) | . | i | 1.9 | 0.28
Cc1cc(=O)[nH]c(SCC(=O)Nc2nnc(CC(C)C)s2)n1 | ? | i | -3.4 | -0.29
COc1ccc(NC(=O)Cn2c(NCC(C)O)nc3ccccc32)cc1Cl (configuration not stated) | . | i | -4.2 | 0.55
CN(C)CCn1c(=S)[nH]c2ncccc2c1=O | . | i | -0.2 | -0.86
CCNC(=O)NC(=O)C(C)OC(=O)C1CCN(S(=O)(=O)c2ccccc2C(=O)OC)CC1 (configuration not stated) | 7.1 | i | -4.0 | 0.96
CCCCn1c(SCC(=O)NCc2ccco2)nc2c(sc3ccccc32)c1=O | 13.9 | i | -1.8 | 0.65
O=C(Nc1nc2ccccc2s1)c1cc2c(s1)-c1ccccc1OC2 | . | + | -11.2 | -0.78
COc1ccc(-c2nnn(CC(=O)N3CCN(c4ccccc4OC)CC3)n2)cc1OC | . | i | -1.4 | 2.11
Cc1cccc(OCC(=O)NNC(=O)CSc2ncc(C#N)c(N)n2)c1 | . | i | 4.8 | -0.05
CC(C)CNC(=O)c1cnn2c(C(F)(F)F)cc(C(F)(F)F)nc12 | . | . | . | 0.61
O=C(CN1C2=NCCCN2c2ccccc21)c1ccc(Cl)cc1Cl | -41.7 | i | -1.0 | -2.14
Oc1cccc(/C=N/Nc2cccc3cccnc23)c1 | 57.1 | i | -3.9 | 1.15
CC(=O)Nc1sc(N/N=C\c2ccc(O)cc2)nc1-c1cccs1 | . | . | . | 0.07
C/C(CC(=O)Nc1cccc(C(F)(F)F)c1)=N/NC(=O)C(=O)NCCO | . | . | . | -0.14
CCOC(=O)c1cnc(-c2ccccc2)nc1N | 95.3* | i | 0.2 | 0.4
N#C/C(=C\C=C\c1ccccc1[N+](=O)[O-])c1nc(-c2ccc3c(c2)OCO3)cs1 | 12.5 | + | -6.4 | 0.99
C[C@]12CC[C@@H]3c4ccc(OC(=O)c5ccccc5)cc4CC[C@H]3[C@@H]1CC[C@@H]2O | -36.4 | + | -4.8 | .
SMILES | Insulin prom inh | Autophagy mod | Efa HMGR inh | Insulin prom up
COCCOC(=O)c1c(NC(=O)CN2c3ccccc3CC2C)sc(C(N)=O)c1C (configuration not stated) | . | i | -2.4 | -1.02
O=C(Nc1nc2ccc(S(=O)(=O)N3CCCCC3)cc2s1)C1CCCO1 (configuration not stated) | -5.4 | i | 0.0 | -0.42
Cc1cc(C)nc(N2CCC(C(=O)NNC(=O)c3ccc(Cl)cc3)CC2)n1 | . | . | . | -0.23
CCNC(=O)COC(=O)c1ccc(NS(=O)(=O)c2ccc3c(c2)OCCO3)cc1 | 42.9 | i | -6.5 | 0.19
Cn1cc(Br)c(C(=O)Nc2ncc(Br)s2)n1 | 29.4 | + | 3.7 | 0.33
CC(C)Oc1ccc(C(=O)Nc2cccc3cccnc23)cc1 | . | i | 2.4 | -0.14
COc1ccc(-c2nnn(CCc3nn[nH]n3)n2)cc1 | 75.0* | i | . | .
CC1CCCN(Cc2c(O)ccc3c(=O)c(-c4nc5ccccc5s4)c(N)oc23)C1 (configuration not stated) | -26.7 | i | -3.1 | .
C/C(CC1CC(C)(C)OC1=O)=N\NC(N)=S (configuration not stated) | . | . | . | 0.94
O=C(CSc1nc2c(sc3ccccc32)c(=O)n1-c1ccccc1)NCc1ccco1 | 72.7* | i | -7.9 | -0.33
O=C(O)c1cccnc1Sc1ccc(Cl)cc1 | . | + | -2.3 | 0.32
CC(=O)Nc1ccc(-c2nnn(CC(=O)c3ccc(F)cc3)n2)cc1Cl | . | . | . | -1.42
Cc1[nH]c2ccccc2c1/C=N/Nc1ccc([N+](=O)[O-])cc1S(=O)(=O)Nc1ccc(Cl)cc1 | -127.0 | + | -4.9 | .
O=C(O)c1cccc(Oc2ccc([N+](=O)[O-])cc2)c1 | 5.4 | i | -7.1 | 1.96
COc1ccc(-c2nc(SCC(=O)NCc3ccco3)c(-c3ccccc3)[nH]2)cc1OC | 72.4* | i | 1.7 | 0.8
COC(=O)COc1ccc(S(=O)(=O)Nc2cc([N+](=O)[O-])ccc2C)cc1 | . | i | 1.0 | 0.55
COC(=O)[C@@]1(Cc2ccc(F)cc2)[C@H]2c3cc(C(=O)N(C)C)n(Cc4ccccn4)c3C[C@H]2CN1C(=O)c1ccccc1 | 0.0 | i | -14.1 | 0.16
CNc1nc(SC)nc2ccsc12 | -3.3 | i | 1.2 | 0.82
O=C(Nc1ccc(Cl)c(C(F)(F)F)c1)NC1CC2CCCC(C1)N2C1CC1 (configuration not stated) | 30.0 | + | . | .
CC(=O)NC(Cc1cccc(F)c1)C(=O)NC1CCN(c2ncccc2[N+](=O)[O-])CC1 (configuration not stated) | . | i | 16* | -0.21
CCCCCCCCCn1c2c(c(=N)c3c1CCC3)CCC2 | -176.9 | i | -1.7 | ?
Cc1ccccc1NC(=S)N(CCN1CCCCCC1)Cc1cccs1 | . | i | 10.4* | -0.92
C=CCSc1nc(NC)c2sccc2n1 | 80.0* | i | -5.5 | -0.75
CC(C)N(Cc1ccccc1)C(=O)CSc1nccn1C | -41.7 | + | -6.3 | -0.98
COC(=O)c1ccc(COc2ccc(/C=N/O)cc2)o1 | 38.5 | i | 0.8 | .
SMILES | Insulin prom inh | Autophagy mod | Efa HMGR inh | Insulin prom up
Cc1ccc(-n2c(=O)c3c4c(sc3n3c(=S)[nH]nc23)CCC4)cc1 | . | . | . | -0.52
Cc1ccc(Nc2c(-c3ccccc3)nc3cnccn23)cc1 | . | i | -0.3 | -0.75
Cc1[nH]c2ccccc2c1/C=N/Nc1cccc(C(=O)O)c1 | . | . | . | 1.2
COc1ccc(-c2[nH]ncc2/C=C(\C#N)C(=O)NC2CC2)cc1 | 73.0* | i | -2.2 | 0.93
CCOC(=O)N1CCN(Cc2cn[nH]c2-c2cc3ccccc3o2)CC1 | . | i | -3.6 | -1.08
Cc1occc1C(=O)N/N=C/C(Br)=C/c1ccccc1 | -66.7 | i | 10.0* | -0.55
Cc1cccc(C(=O)NC2CCN(C(=O)Nc3ccccc3C)CC2)c1 | . | i | 14.1* | -0.09
O=C1NC(=Nc2ccc(F)cc2)CS1 | -183.3 | + | -2.5 | -0.58
O=C(CCN1C(=O)C2CCCCC2C1=O)Nc1ccc(F)c(F)c1F (configuration not stated) | . | + | -2.3 | 1.21
